The source of these data is PubChem BioAssay (NCI).

This is part of a sample that, as a whole, favours compounds with a hit. Of some 79,000 tested, about 15% had one in any assay. A number with no mark means an inactive call. Calls of active or inactive are those of the source. Cut-off read from the data, not from the text of the source: active = growth inhibition above about 70%; inactive = the rest.

The nature of test [1]: NCI Yeast Anticancer Drug Screen. Data for the rad50 strain (AID 155).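 Note: 0% = growth of vehicle-only cultures of the same strain.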 As to conditions: S. cerevisiae rad50 strain growth inhibition; at 50.0 µM; stronger effect = higher value. The method in brief: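 DNA repair mutant yeast, compound exposure, growth read-out; inhibition is taken relative to vehicle.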
A short description of test [2]: NCI Yeast Anticancer Drug Screen. Data for the mec2-1 strain (AID 157). Conditions: S. cerevisiae mec2-1 strain, at 50.0 µM, stronger effect = higher value. In outline:
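Compounds were applied to mec2-1 yeast cells. Their growth was then compared with that of vehicle-treated cultures to give growth inhibition.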

A short description of test [3]: NCI Yeast Anticancer Drug Screen. Data for the sgs1 mgt1 strain (AID 161).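 Note: 0% = growth of cultures given vehicle only.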 Conditions: S. cerevisiae sgs1 mgt1 strain, at 50.0 µM, stronger effect = higher value. The method in brief: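 Compounds are added to genetically altered yeast, and growth is compared with cultures given vehicle alone to give percent inhibition.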
Test [4] is described as follows: NCI Yeast Anticancer Drug Screen. Data for the cln2 rad14 strain (AID 165).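 Note: 0% = growth equal to vehicle treated cultures.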 Conditions: S. cerevisiae cln2 rad14 strain, at 50.0 µM, stronger effect = higher value. In outline: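 Strain: cln2 rad14 yeast, altered in cell cycle control and DNA damage repair. Read-out: growth inhibition vs vehicle.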
A short description of test [5]: NCI Yeast Anticancer Drug Screen. Data for the bub3 strain (AID 167). As to conditions: S. cerevisiae bub3 mutant strain, at 50.0 µM, stronger effect = higher value. In outline: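 In this screen, a yeast mutant lacking normal mitotic checkpoint function is challenged with compound. Relative growth versus vehicle gives the inhibition value.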
A short description of test [6]: NCI Yeast Anticancer Drug Screen. Data for the mlh1 rad18 strain (AID 175). As to conditions: S. cerevisiae mlh1 rad18 strain growth inhibition; at 50.0 µM; stronger effect = higher value. In outline:
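A repair-deficient yeast strain is exposed to test compound, and growth is scored relative to vehicle-treated controls.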

As to `CCOC(=O)c1nn2c(nc1=O)sc1ccc3ccccc3c12`, the growth inhibition in test [1] was -22%; in test [2], -5.7%; in test [3], 7.8%; in test [4] it was 32.1%; in test [5] it was 25%; in test [6] it was 2.05%.

As to `CCOC(=O)c1c(C)c(C)n2c1NC(=O)C2`, the growth inhibition in test [1] was -4.5%; in test [2] it was -4.6%; in test [3], -37.5%; in test [4], -36.8%; in test [5], -30.6%; in test [6] it was -13.9%.

With `CCNc1nc(C)nc2c1cnn2-c1ccc(C)cc1`, the growth inhibition in test [1] is 6.25%; in test [2] it was -3.4%; in test [3] it was 25.3%; in test [4], -27.5%; in test [5], -21.8%; in test [6] it was 7.25%.

Take `CN=NN(C)C(=O)NC`: the growth inhibition in test [1] is -11.9%; in test [2], 0.7%; in test [3] it was 10.1%; in test [4] it was -13%; in test [5], -25%; in test [6], 30.4%.

Consider `Cn1c(=O)n(CCn2c(=O)n(C)c3ccccc32)c2ccccc21`, for which the growth inhibition in test [1] was -1.6%; in test [2], 14%; in test [3] it was -3.15%; in test [4], 3.55%; in test [5], 4.5%; in test [6] it was -3.8%.

Consider `N#CC1CCCCCC1`, for which the growth inhibition in test [1] was 0.8%; in test [2], -12.4%; in test [3], 5.7%; in test [4], 2.6%; in test [5], 8.15%; in test [6], 5.85%.

On to `Cc1ccc2[nH]c(=O)cc(C(F)(F)F)c2c1`, for which the growth inhibition in test [1] is 13.2%; in test [2], 6.35%; in test [3], 5.4%; in test [4], -2.1%; in test [5], -15.2%; in test [6], 21.7%.

`O=C(CNc1ccc2c(=S)c3ccccc3[nH]c2c1)Nc1ccccc1-c1ccccc1NC(=O)CNc1ccc2c(=S)c3ccccc3[nH]c2c1`: the growth inhibition in test [1] is 88.6% (active); in test [2], 92.5% (active); in test [3] it was 92.1% (active); in test [4], 90.8% (active); in test [5], 90.7% (active); in test [6], 85.9% (active).

In the case of `C=CCOC(=O)CC=C`, the growth inhibition in test [1] was -8.7%; in test [2] it was -3.1%; in test [3], 4.75%; in test [4], 6.7%; in test [5], -11.4%; in test [6] it was 5.3%.

Regarding `CC(C)(C)C(=O)Nc1ccccc1`, the growth inhibition in test [1] is 37.7%; in test [2], 17%; in test [3] it was 0.2%; in test [4], 1.55%; in test [5], -12.4%; in test [6], 23%.

As for `O=[N+]([O-])c1ccc(-c2cn(-c3ccc(Cl)cc3)cn2)cc1`, the growth inhibition was 2.75% in test [1]; -4.15% in test [2]; 7.5% in test [3]; 3.35% in test [4]; -1.85% in test [5]; -5.7% in test [6].

Take `O=C1C=C/C(=N\N=C(c2ccccc2)c2ccccc2)O1`: the growth inhibition in test [1] is -38.1%; in test [2], -67.8%; in test [3], -49.6%; in test [4] it was 7.45%; in test [5] it was -42.7%; in test [6] it was -28.2%.

For `CCOC(=O)c1cnc2cc3c(cc2c1Nc1cccc(C(F)(F)F)c1)OCO3`, the growth inhibition in test [1] was 5.95%; in test [2] it was -8.85%; in test [3] it was -9.5%; in test [4], -6.45%; in test [5] it was -2.75%; in test [6], -11.6%.

For `N#Cc1nnc2cc(-c3ccccc3)nn2c1-c1cccs1`, the growth inhibition in test [1] was 0.6%; in test [2], -8.6%; in test [3], 15.8%; in test [4], 21.1%; in test [5], 4.1%; in test [6], 6.35%.

Turning to `Cc1ccc2nc(NS(=O)(=O)c3cc(C)c(Cl)cc3S)[nH]c2c1`, the growth inhibition is 9.35% in test [1]; 4.35% in test [2]; 9.1% in test [3]; 8.25% in test [4]; 16.4% in test [5]; 39.9% in test [6].

`Nc1cc2c(cn1)[nH]c1ccccc12`: the growth inhibition in test [1] is 2.9%; in test [2] it was -14.8%; in test [3], -13.8%; in test [4], -16.4%; in test [5], 5.6%; in test [6], -2.35%.

`CC(CCNC(=S)S)CC(C)(C)C.[Zn+2]` (stereo not drawn): the growth inhibition in test [1] is 9.75%; in test [2] it was 15.1%; in test [3], -7.55%; in test [4], -36%; in test [5] it was -4.65%; in test [6] it was -1%.

On to `C=C(C)C12CC3CC/C(=N/O)C(C1)C3(N1CCOCC1)C/C2=N/O` (stereo not drawn), for which the growth inhibition is -21.6% in test [1]; -18.9% in test [2]; -16.2% in test [3]; -12.3% in test [4]; -7.15% in test [5]; -25.9% in test [6].

For the molecule `CC1(C)OP2(O)(OC(C)(C)c3ccccc32)c2ccccc21`, the growth inhibition was 31.1% in test [1]; 5.6% in test [2]; 12.3% in test [3]; 1.8% in test [4]; 6.85% in test [5]; 24.1% in test [6].

Turning to `O=C(CN=C(CN(c1ccccc1)c1ccccc1)Oc1c(Cl)cc(Cl)cc1Cl)N1c2ccccc2Sc2ccccc21`, the growth inhibition in test [1] was 4.75%; in test [2] it was -10.8%; in test [3], 36.5%; in test [4], -36.2%; in test [5], -14.7%; in test [6], 7.8%.

Consider `O=C1/C(=C\c2ccccc2)Cc2cc3c(cc21)OCO3`, for which the growth inhibition in test [1] is 6.1%; in test [2], 1.85%; in test [3], -3.55%; in test [4], -15.9%; in test [5] it was 8.95%; in test [6], -6.45%.

As to `NCC(=O)Nc1ccc(C(=O)O)cc1`, the growth inhibition in test [1] was 28.8%; in test [2], 17.1%; in test [3], 7.6%; in test [4] it was 4.6%; in test [5], 4.05%; in test [6], 9.1%.

As to `CC(C)C(C(N)=O)C(C)C`, the growth inhibition in test [1] was 3.6%; in test [2], -6.4%; in test [3], -3.65%; in test [4], 10.7%; in test [5], 0%; in test [6], -1.2%.

Take `O=C1c2ccccc2C2(O)NC(=S)N(c3ccccc3)C12O` (stereo not drawn): the growth inhibition in test [1] was -14.2%; in test [2], -20.8%; in test [3] it was 4.95%; in test [4], 15.4%; in test [5], 6.2%; in test [6], -2.1%.

Take `CN(C)c1ncnc2c1ncn2C1OC(CO)C(N)C1O` (stereo not drawn): the growth inhibition in test [1] was 19.2%; in test [2], 3%; in test [3] it was 26.1%; in test [4], 0.55%; in test [5], 28.5%; in test [6], 20.6%.

On to `CNC(=O)c1ccccc1S(=O)Cc1ccc(Br)cc1` (stereo not drawn), for which the growth inhibition in test [1] was -19.1%; in test [2], -30.2%; in test [3] it was -17.6%; in test [4] it was 8.35%; in test [5] it was 22.7%; in test [6], -0.95%.

Take `COc1ccc(/C=C2\NC(=O)NC2=O)cc1Br`: the growth inhibition was 11.8% in test [1]; 10.4% in test [2]; 2.65% in test [3]; 7% in test [4]; 9.1% in test [5]; 8.5% in test [6].

As to `O=[N+]([O-])C1CC(O)C(O)CC1c1ccc2c(c1)OCO2` (stereo not drawn), the growth inhibition is 11.1% in test [1]; 7.25% in test [2]; 1.7% in test [3]; 3.05% in test [4]; 1.95% in test [5]; 3.7% in test [6].

As to `O=C(O)CS(=O)(=O)Cc1ccc(Cl)cc1Cl`, the growth inhibition in test [1] was 15.6%; in test [2], 20.4%; in test [3], 24%; in test [4], 12.8%; in test [5] it was 25.1%; in test [6], 18.6%.

As to `CCOC(=O)C(C)NCc1ccccc1` (stereo not drawn), the growth inhibition is 2.15% in test [1]; 0.1% in test [2]; -1.4% in test [3]; -39.6% in test [4]; 0.95% in test [5]; -3.25% in test [6].

In the case of `CCOc1ccccc1NC(=O)Nc1ccccc1Cl`, the growth inhibition in test [1] is -0.1%; in test [2], -2.15%; in test [3], 23.1%; in test [4], -18.3%; in test [5], 7.5%; in test [6] it was 21.3%.

On to `O=c1[nH]c2cc(Cl)ccc2nc1/C(=N\Nc1ccccc1)C(O)c1ccc(Cl)c(Cl)c1` (stereo not drawn), for which the growth inhibition in test [1] was 11.6%; in test [2], -4.8%; in test [3], -9.55%; in test [4], 24.4%; in test [5], 17.1%; in test [6] it was 19%.

On to `O=C(O)CN1C(=O)/C(=C\c2ccc3ccccc3n2)SC1=S`, for which the growth inhibition in test [1] is 1.9%; in test [2], 18.9%; in test [3] it was 2.85%; in test [4], -14.1%; in test [5], 0.4%; in test [6], 20.6%.

For the molecule `CCOC(=O)Nc1cc([N+](C)(C)C)ccc1OCCOc1ccc([N+](C)(C)C)cc1`, the growth inhibition is -0.4% in test [1]; 5.35% in test [2]; -8.4% in test [3]; -8.8% in test [4]; -1.65% in test [5]; 28.6% in test [6].

On to `NC(=O)c1cc([N+](=O)[O-])cnc1Sc1ncccn1`, for which the growth inhibition in test [1] is 40.8%; in test [2] it was 14.9%; in test [3], 21.7%; in test [4], 18.2%; in test [5], 29.9%; in test [6] it was 44.6%.

On to `CC[N+](C)(CC)c1ccccc1`, for which the growth inhibition in test [1] was -4.35%; in test [2], -54.3%; in test [3], -18.6%; in test [4], 0.3%; in test [5], -33.5%; in test [6], 1.1%.

Consider `O=C(NC(CC(NC(=O)OCc1ccccc1)NC(=O)OCc1ccccc1)NC(=O)OCc1ccccc1)OCc1ccccc1`, for which the growth inhibition was -2.55% in test [1]; 7.1% in test [2]; -0.1% in test [3]; 5.6% in test [4]; 0.85% in test [5]; -4.55% in test [6].

With `CN1C(=O)CC(NC(=O)CNC(=O)c2ccccc2)C1=O` (stereo not drawn), the growth inhibition in test [1] is 19.5%; in test [2], 16%; in test [3], 23.1%; in test [4], 21.1%; in test [5] it was 2.7%; in test [6], 29.4%.
